# Measurements from PubChem BioAssay (NCI).
# Where “and” joins values, the source holds several entries; their conditions need not be identical. Identical values can stand only once. This is part of a sample that, as a whole, favours compounds with a hit. Of some 83,000 tested, about 20% had one in any assay.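 Cell lines were cultured in 96-well plates, exposed to a single compound concentration, and assessed for percent growth 48 hours later.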 Calls of active or inactive are those of the source. How the source made its calls: active means growth percent below 10; inactive means the rest.
# Columns and labels:
# Experiment in all cases: NCI-60 one-dose screen, 48 h (100 = growth as untreated, 0 = no growth, -100 = all killed)
# Details in all cases: 10 µM unless noted
# NCI-H23 lung = system: NCI-H23 lung
# NCI-H226 lung = system: NCI-H226 lung
# NCI-H322M lung = system: NCI-H322M lung
# HOP-62 NSCLC = system: HOP-62 NSCLC
# NCI-H460 lung = system: NCI-H460 lung
# HOP-92 NSCLC = system: HOP-92 NSCLC
# NCI-H522 lung = system: NCI-H522 lung
# A549/ATCC NSCLC = system: A549/ATCC NSCLC
# 786-0 renal = system: 786-0 renal
# COLO 205 colon = system: COLO 205 colon
Compound,growth (NCI-H23 lung),growth (NCI-H226 lung),growth (NCI-H322M lung),growth (HOP-62 NSCLC),growth (NCI-H460 lung),growth (HOP-92 NSCLC),growth (NCI-H522 lung),growth (A549/ATCC NSCLC),growth (786-0 renal),growth (COLO 205 colon)
O=S(OO)c1cc(Cl)c(O)c(Cl)c1 (stereo not given),101% (inactive),109% (inactive),97.7% (inactive),105% (inactive),102% (inactive),92.1% (inactive),102% (inactive),94.7% (inactive),97.1% (inactive),117% (inactive)
Cc1cc[c-]cc1.Fc1c[c-]c(-c2ccccn2)c(F)c1.N#CCC[PH+](CCC#N)c1ccccc1.[Pt+2],34.3% (inactive),72.3% (inactive),79.4% (inactive),116% (inactive),43.1% (inactive),16.3% (inactive),16% (inactive),50.5% (inactive),48.9% (inactive),12.5% (inactive)
C=CC[PH+](c1ccccc1)c1ccccc1.C=CC[PH+](c1ccccc1)c1ccccc1.[Pt+2].[S-]c1nc2ccccc2[nH]1.[S-]c1nc2ccccc2[nH]1,-12.4% (active),-20.6% (active),6.44% (active),-0.445% (active),-6.83% (active),-44.3% (active),-44.2% (active),-3.29% (active),-4.36% (active),-36.7% (active)
Cc1cc(N(CCCl)CCCl)ccc1/C=N\NC(=O)c1cccnc1,66.1% (inactive) and 73.8% (inactive),-36.1% (active) and 11.8% (inactive),108% (inactive) and 97.9% (inactive),80.4% (inactive) and 87.5% (inactive),21.2% (inactive) and 28.7% (inactive),88.9% (inactive) and 94.3% (inactive),82.3% (inactive) and 105% (inactive),73.5% (inactive) and 82.5% (inactive),81.1% (inactive) and 84% (inactive),94.1% (inactive) and 102% (inactive)
NC(=O)Oc1cc(OC(N)=O)cc(N(CCCl)CCCl)c1,50% (inactive),79.5% (inactive),111% (inactive),58.5% (inactive),23.9% (inactive),75.9% (inactive),17.9% (inactive),50.6% (inactive),28.6% (inactive),86.8% (inactive)
CCC1(CCSC#N)C(=O)NC(=O)NC1=O,91.5% (inactive),104% (inactive),97.9% (inactive),94.9% (inactive),107% (inactive),85.8% (inactive),109% (inactive),106% (inactive),93.5% (inactive),108% (inactive)
O=[N+]([O-])c1cc(Cl)c(Cl)cc1Cl,105% (inactive) and 107% (inactive),114% (inactive) and 108% (inactive),116% (inactive) and 123% (inactive),112% (inactive) and 107% (inactive),110% (inactive) and 108% (inactive),110% (inactive),134% (inactive) and 110% (inactive),88.7% (inactive) and 111% (inactive),111% (inactive) and 112% (inactive),117% (inactive) and 106% (inactive)
CC[C@H](C)[C@H](NC(=O)CN(C)C)C(=O)N(C)[C@H](C[C@@H](OC(C)=O)c1nc(C(=O)NC23CC(C(=O)OC)(C2)C3)cs1)C(C)C,33.3% (inactive),35.2% (inactive),39.2% (inactive),20.1% (inactive),7.29% (active),57.2% (inactive),12% (inactive),19.3% (inactive),26.4% (inactive),-35.8% (active)
Clc1ccc(COC(Cn2ccnc2)c2ccc(Cl)cc2Cl)c(Cl)c1 (stereo not given),40.6% (inactive) and 25.2% (inactive),68.3% (inactive) and 75.9% (inactive),94.1% (inactive) and 85.6% (inactive),71.3% (inactive) and 84.9% (inactive),56.8% (inactive) and 55.9% (inactive),-1.54% (active) and 14.5% (inactive),39% (inactive) and 41.5% (inactive),37.3% (inactive) and 12.5% (inactive),48.9% (inactive) and 49.6% (inactive),57.2% (inactive) and 57.9% (inactive)
CCCCn1c(=O)c(C(=O)NCc2ccccc2Cl)c(O)c2ccccc21,54.1% (inactive),63% (inactive),75.2% (inactive),76.9% (inactive),67.6% (inactive),66.9% (inactive),73.4% (inactive),58% (inactive),52.2% (inactive),92.8% (inactive)
CC(=O)OC1CC2(O)C(CCC3(C)C(c4ccc(=O)oc4)CCC32O)C2(C)CCC(OC3OC(CO)C(O)C(O)C3O)C=C12 (stereo not given),-57.2% (active),-91.6% (active),-81.6% (active),-70.7% (active),-75.3% (active),-24.2% (active),-39.2% (active),-72.9% (active),-74.6% (active),-47.1% (active)
